According to ChEMBL document CHEMBL1157539, “Thousands of chemical starting points for antimalarial lead identification” (Nature, 2010):
Values joined by “and” are separate entries in the source; they are usually repeats but may differ in a detail not shown here. Equal entries are not always repeated.

How the values were obtained:
Format in all cases: functional
Plasmodium falciparum [1] = assay: GSK_TCMDC: Inhibition of Plasmodium falciparum 3D7 in whole red blood cells, using parasite LDH activity as an index of growth. Test compounds present at 2uM
Plasmodium falciparum [2] = assay: GSK_TCMDC: Inhibition of Plasmodium falciparum Dd2 in whole red blood cells, using parasite LDH activity as an index of growth. Test compounds present at 2uM
HepG2 = assay: GSK_TCMDC: Percent inhibition of human HepG2 cell line. Test compounds present at 10uM.

SMILES	Inhibition (Plasmodium falciparum [1])	Inhibition (Plasmodium falciparum [2])	Inhibition (HepG2)
COc1cc(Nc2ccnc3ccc(C(F)(F)F)cc23)cc(OC)c1OC	100%	100%	15%
Cc1ccccc1C1CCN(c2ccc(C(=O)Nc3ccc(F)cc3)cn2)CC1.O=C(O)C(F)(F)F	96%	96%	45%
CC(C)CC(=O)NC1CCN(Cc2c(-c3cccs3)nc3ccccc3c2C(=O)N[C@@H](C)C2CCCCC2)CC1	96%	97%	0%
CC(C)CNCc1ccc(-c2cccc(CN(CCCN3CCN(C)CC3)C(=O)/C=C/c3ccccc3)c2)cc1.O=C(O)C(F)(F)F	95%	93%	43%
Cc1cccc2nc(-c3ccc(-c4ccc(CNCCc5ccncc5)cc4)cc3)[nH]c12.O=C(O)C(F)(F)F	100%	98%	34%
Cc1cc(=O)c(-c2ccc(Oc3cccc(C(F)(F)F)c3)cc2)c(C)[nH]1	97% and 96%	97% and 95%	8% and 14%
O=C(NCCN1CCCC1)c1cccc(-c2ccc(-c3nc4ccccc4[nH]3)cc2)c1	100%	36%	20%
CCCCCc1cc(OC(C)=O)c2c(c1)OC(C)(C)C=C2C1=CCN(Cc2ccccc2)CC1.O=C(O)/C=C/C(=O)O	97%	88%	14%
OC(COCc1ccc(-c2ccccc2)cc1)CN1CCCCC1 (stereo not given)	99%	75%	13%
CS(=O)(=O)CCN(CCS(C)(=O)=O)Cc1ccc(-c2ccc3ncnc(Nc4ccc(OCc5cccc(F)c5)c(Cl)c4)c3c2)o1.Cc1ccc(S(=O)(=O)O)cc1	90%	27%	0%
